ChEMBL document CHEMBL3433997, “St. Jude Leishmania screening dataset” (2016)

Key:
Type in all cases: functional
[1] = target: Solute carrier family 2, facilitated glucose transporter member 1 (Homo sapiens) (UniProt P11166); assay: ST_JUDE_LEISH: Cytotoxicity at 2uM final concentration against transgenic Leishmania Mexicana promastigotes LmGLUT1 that are glucose transport deficient and complemented with the human glucose transporter GLUT1. Activity is measured by DNA content using SYBR green in vitro
[2] = target: Hexose transporter 1 (Plasmodium falciparum) (UniProt O97467); assay: ST_JUDE_LEISH: Cytotoxicity at 2uM final concentration against transgenic Leishmania Mexicana promastigotes LmPfHT that are glucose transport deficient and complemented with the Plasmodium falciparum hexose transporter. Activity is measured by DNA content using SYBR green in vitro
[3] = target: Glucose transporter (Leishmania mexicana) (UniProt O61059); assay: ST_JUDE_LEISH: Cytotoxicity at 2uM final concentration against transgenic Leishmania Mexicana promastigotes LmGT2 that are glucose transport deficient and complemented with the L. Mexicana glucose transporter 2. Activity is measured by DNA content using SYBR green in vitro

Solute carrier family 2, facilitated glucose transporter member 1 (Homo sapiens), sequence (P11166 whole entry): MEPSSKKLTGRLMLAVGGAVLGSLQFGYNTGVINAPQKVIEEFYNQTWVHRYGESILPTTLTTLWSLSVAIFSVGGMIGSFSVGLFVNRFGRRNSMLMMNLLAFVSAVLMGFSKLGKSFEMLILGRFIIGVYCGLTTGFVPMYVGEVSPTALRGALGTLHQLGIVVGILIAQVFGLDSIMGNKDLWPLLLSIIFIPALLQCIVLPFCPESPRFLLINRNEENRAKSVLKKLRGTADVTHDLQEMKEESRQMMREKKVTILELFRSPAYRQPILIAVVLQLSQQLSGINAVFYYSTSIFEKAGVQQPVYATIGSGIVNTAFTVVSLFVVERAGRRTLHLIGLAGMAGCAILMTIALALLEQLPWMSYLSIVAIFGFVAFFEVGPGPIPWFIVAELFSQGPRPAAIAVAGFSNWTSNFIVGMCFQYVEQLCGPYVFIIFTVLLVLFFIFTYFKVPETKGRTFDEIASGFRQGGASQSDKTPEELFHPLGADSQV

Row | Compound | inhibition [1] [%] | inhibition [2] [%] | inhibition [3] [%]
1 | CN(C)c1ccc(C2c3[nH]cnc3CCN2C(=O)Nc2cccc([N+](=O)[O-])c2)cc1 (configuration not stated) | 7.55 | 8.52 | 1.43
2 | COc1cc2nc(NCCc3ccccc3)nc(NCCCc3ccccc3)c2cc1OC | 6.89 | 10.1 | 2.36
3 | O=C(Nc1cc(Oc2ccc(O)cc2)cc([N+](=O)[O-])c1)c1cc(-c2ccc(F)cc2)no1 | 2.24 | -1.36 | 1.6
4 | COc1ccccc1C1CN(Cc2coc3ccccc3c2=O)Cc2ccccc2O1 (configuration not stated) | 0.38 | 0.56 | 0.45
5 | N#Cc1ccc(-c2ccc(OCC(O)CN3CCCN(C(=O)C(c4ccc5c(c4)OCO5)N4CCN(C/C=C/c5ccccc5)CC4)CC3)cc2)cc1 (configuration not stated) | 4.32 | 2.9 | 2.95
6 | COc1ccc(-c2c(C(F)(F)F)nn(C)c2NC(=O)Nc2ccc(F)cc2F)cc1 | -1.15 | -0.84 | 1.24
7 | CCC(CC)(Cc1ccccc1)NC(=O)[C@H](CC1CCCCC1)Nc1ccc(C#N)c2ccccc12 | -1.5 | -0.75 | -0.23
8 | CC(C)(C)OC(=O)NCc1ccc(Nc2nnc(-c3cccc(OCC(=O)NCc4cc(C(F)(F)F)cc(C(F)(F)F)c4)c3)o2)cc1 | 0.8 | 1.63 | 1.12
9 | CC(C)Nc1nc(NC2CCCCC2)nc(N2CCCCCCC2)n1 | 19.3 | 17.4 | 11.6
10 | CCOC(=O)N1NC(=O)N(c2ccccc2)C1(c1ccccc1)c1ccccc1 | 2.45 | 1.19 | 2.17
11 | CCN(CCCN1CCCCC1)c1cc(C)nc(Nc2cccc(C(F)(F)F)c2C)n1 | -0.36 | 1.74 | 0.96
12 | CN(C)c1cccc2c(S(=O)(=O)Nc3cccc(CCN4CCC(N5CCCCC5)CC4)c3)cccc12 | 0.3 | -3.51 | -0.34
13 | CS(=O)(=O)n1c(CN2CCN(c3ncc(C(F)(F)F)cc3Cl)CC2)nc2ccccc21 | 8.28 | 7.91 | 5
14 | COC(=O)CCn1c(C2CCN(CC3CCC(NC(=O)/C=C/c4ccc(Cl)c(Cl)c4)CC3)CC2)nc2ccccc21 (configuration not stated) | 0.97 | 2.03 | 3.04
15 | O=C(Nc1ccc(CCNC2=NCCN2)cc1)Nc1ccc(CCNC2=NCCN2)cc1 | 3.77 | 3.97 | 3.62
16 | N#CC(c1ccc(Br)cc1)c1ccc2c(C(F)(F)F)cc(C(F)(F)F)nc2n1 (configuration not stated) | 4.94 | 4.44 | 0.48
17 | COc1ccc(-c2cc(NCc3ccc(-n4ccnc4)cc3)nc(Nc3ccccc3)n2)cc1 | 2.37 | 0.85 | 1.83
18 | CCN(CC)CCN(Cc1ccc(-c2ccc(C(F)(F)F)s2)cc1)C(=O)Cn1c(CCc2cccc(F)c2F)nc(=O)c2ccccc21 | 1.5 | 2.39 | 2.57
19 | CCCc1cc2c3c(N)nc(N)nc3ccc2n1C(CC)CC | 46.3 | 54.9 | 42.6
20 | Nc1nc(N)c2c(ccc3[nH]c(-c4ccccc4Cl)nc32)n1 | 77.1 | 69.7 | 61.8
21 | CC(C)(CNC(=O)[C@@H]1CCCCN1)c1nc(-c2ccc(Cl)c(O)c2)c(-c2ccncc2)[nH]1 | 2.07 | 2.19 | 1.02
22 | Cc1ccccc1C1CCN(C2CCC(NC(=O)/C=C/c3c[nH]c4ccccc34)CC2)CC1 (configuration not stated) | 2.31 | 0.84 | -0.41
23 | NC1=NC(c2ccccc2)(c2ccccc2)C(=O)N1CCCCc1ccccc1 | -0.67 | 0.44 | -1.44

Row | Compound | inhibition [1] [%] | inhibition [2] [%] | inhibition [3] [%]
24 | CN1CCN(CCCNCc2cccc(-c3ccc(CNCCc4ccccc4)cc3)c2)CC1 | 2.41 | 3.07 | 1.49
25 | O=C(Nc1ccccc1)N(Cc1cccc(-c2ccc(CNCc3ccc4c(c3)OCO4)cc2)c1)C1CCN(Cc2ccccc2)CC1 | 2.89 | 4.07 | 2.52
26 | CC(C)c1ccc(NC(=O)c2ccc(C(=O)NC3CCN(Cc4ccsc4)C3)cc2)cc1 (configuration not stated) | 2.74 | 4.64 | 0.52
27 | Cc1ncccc1-c1cccc2c(NC(=O)Nc3ccc4nccc(N5CCN(C)CC5)c4c3)cccc12 | 4.96 | 3.58 | 1.71
28 | Cc1cc(N[C@@H](Cc2ccccc2)C(=O)Nc2ccccc2)nc(NCCc2cccs2)n1 | 4.14 | 2.39 | 1
29 | COc1cc(CNCCCCCCNCc2cc(OC)c(OC)c3ccccc23)c2ccccc2c1OC | 4.44 | 4.27 | 3.2
30 | COc1ccc(NC(=O)[C@H](Cc2ccccc2)Nc2cc(C)nc(NCCc3ccccc3)n2)cc1 | 5.74 | 6.29 | 5.16
31 | Cc1cc(NC(=O)NCCN2CCC(NC(=O)c3ccc(Cl)cc3)CC2)c2ccccc2n1 | 1.7 | 1.76 | 2.94
32 | CCN1CCN(c2cc(C)c3cc(NC(=O)c4ccc(C(C)(C)C)cc4)ccc3n2)CC1 | -0.6 | 2.13 | 1.59
33 | CS(=O)(=O)NCCCNCc1ccc(-c2ccc(-c3nc4cc(F)ccc4[nH]3)s2)cc1 | -2.43 | -1.55 | -2.09
34 | CCCCNCc1ccc(-c2nc(CN(C(=O)Nc3cc([N+](=O)[O-])ccc3F)C3Cc4ccccc4C3)cs2)cc1 | 6.86 | 8.03 | 4.78
35 | CCC(C)NC(=O)Nc1cccc(-c2cccc(-c3nc4cccc(C)c4[nH]3)c2)c1 (configuration not stated) | -1.54 | -0.37 | 11.5
36 | COc1ccc(-c2nc(NC(=O)Cc3cccc(OC)c3)sc2C)cc1 | 0.19 | 0.46 | 3.16
37 | O=C(Cc1cccc(Cl)c1)Nc1cccc(-c2c[nH]c3nc(Nc4cccc(O)c4)ncc23)c1 | 0.33 | 0.22 | -0.68
38 | Cc1cccc2nc(-c3cccc(-c4cccc(C(=O)N5CCCCC5CN5CCC(O)C5)c4)c3)[nH]c12 (configuration not stated) | 0.56 | 0.67 | -1.67
39 | CCCc1cc(OC)c(CC2c3cc(O)c(Cl)cc3CCN2C)cc1OC (configuration not stated) | 9.73 | 7.17 | 14.9
40 | COc1cccc(-c2cccc(-c3ccc(NC(=O)c4ccc([N+](=O)[O-])o4)cc3)n2)c1 | 66.2 | 59.8 | 23.3
41 | O=C(CCc1c[nH]cn1)Nc1cccc(-c2ccc(-c3nc4cc(F)ccc4[nH]3)s2)c1 | 10.2 | 7.95 | 9.84
42 | CCc1ccccc1-c1csc(C(=O)NCC2CCN(Cc3ccc(C(C)(C)C)cc3)C2)c1 (configuration not stated) | 6.04 | 4.94 | 4.81
43 | CCCc1cc(OCCCOc2ccccc2)ccc1OCCCON1C(=N)N=C(N)NC1(C)C | 20.6 | 26.8 | 14
44 | Cc1cc(N(C)C)nc(Nc2ccc(NC(=O)c3c(F)cccc3F)cc2)n1 | 6.1 | 6.29 | -2.85
45 | COc1ccc(-n2nc(C)cc2C(=O)NCc2ccc(-c3c(C)noc3C)cc2)cc1 | 2.56 | 2.4 | -0.58
46 | N#Cc1c(N2CCCCCC2)nc(N)c2c(N)nc3c(c12)CC(=O)N3c1ccc(F)cc1 | 2.61 | 1.65 | 2.89

Row | Compound | inhibition [1] [%] | inhibition [2] [%] | inhibition [3] [%]
47 | CC1(C)NC(N)=NC(=N)N1OCCCOc1ccccc1Cl | 8.95 | 10 | 12
48 | COc1cccc2cc(C(=O)N[C@@H](CC(C)C)C(=O)N[C@H](C=NN(C)C(=O)OC(C)(C)C)Cc3ccccc3)oc12 | 5.65 | 7.62 | 5.03
49 | CN(C)CCC1CCN(CCS(=O)(=O)c2cccc(Nc3ccc(-c4ccsc4)cn3)c2)CC1 | -0.36 | 0.82 | 1.59
50 | NCc1ccc(CNCc2cccc(-c3cccc(-c4nc5cc(F)ccc5[nH]4)c3)c2)cc1 | 9.71 | 9.36 | 8.54
51 | COc1ccc(-c2ccc(NC(=O)c3cccc(C#N)c3)cc2)cc1CN(C)C | 1.28 | 0.34 | 0.41
52 | c1ccc(-c2cccnn2)cc1 | 1.25 | 1.26 | 1.72
53 | CCNc1cc(C(=O)N[C@@H](Cc2ccccc2)[C@H](O)CN[C@@H]2CCc3ccccc32)cc(N2CCCC2=O)c1 | 10.5 | 2.63 | 2.15
54 | Cn1nc(-c2cccc(CN[C@@H]3CCc4ccc(O)cc43)c2)c2cnc(NCCCN3CCCC3)nc21 | 11.2 | 4.83 | 4.3
55 | COc1ccc(CCN(C)CCCN2CCC(NC(=O)c3cccc4c(=O)c5ccccc5sc34)CC2)cc1OC | 2.6 | 1.86 | 5.63
56 | CC(C)N1CCC(N(Cc2ccc(-c3ccc(C(F)(F)F)cc3)cc2)C(=O)Cn2c(CCc3cccc(F)c3F)cc(=O)c3cn(C)nc32)CC1 | 10.3 | 8.4 | 13
57 | COc1ccc(-c2nc(NC(=O)Cc3coc4cc(OC)ccc34)sc2C)cc1 | -1.68 | 0.45 | -0.72
58 | O=C(CSc1cccc[n+]1[O-])c1ccc(Cc2ncc(C(F)(F)F)cc2Cl)s1 | 9.45 | 9.48 | 10.7
59 | Fc1ccc2c(NN=Cc3ccccc3F)ccnc2c1 | 0.28 | -0.28 | 0.43
60 | COc1ccc(OC)c(Cc2c(C)nc3nc(N)nc(N)c3c2C)c1 | -0.27 | 0.88 | -3.07
61 | O=C(Nc1ccc(Cn2ncc(N3CCCNCC3)c(Cl)c2=O)cc1)Nc1ccc(F)cc1[N+](=O)[O-] | 10.2 | 11.4 | 5.42
62 | CS(=O)(=O)CCOCc1ccc(-c2ccc3ncnc(Nc4ccc(OCc5cccc(F)c5)c(Cl)c4)c3c2)o1 | 6 | 4.18 | 7
63 | Nc1ncc(-c2ccccc2)cc1/C=C/c1cccnc1 | 0.64 | -2.47 | 0.23
64 | CC(C)Oc1cc2c(cc1NS(=O)(=O)c1ccc(-c3ccc(Cl)s3)cc1F)CCN(C)CC2 | 39.9 | 5.23 | 1.77
65 | CSc1ccc(CN2CCC(NC(=O)c3ccc(-c4ccc(N(C)C)cc4)s3)CC2)cc1 | 1.5 | 0.28 | 2.99
66 | Cc1c(CCC#N)c(NCc2ccccc2)n2c(nc3ccccc32)c1C#N | 1.13 | 0.53 | -0.97
67 | COc1ccc2[nH]c(C)cc(=NN=Cc3cc(OC)c(OC)cc3OC)c2c1 | 5.42 | 5.13 | 6.18
68 | O=C(CCc1cccnc1)Nc1cccc(-c2ccc(-c3nc4cc(C(F)(F)F)ccc4[nH]3)s2)c1 | -0.82 | 1.89 | 2.16
69 | Cc1cc(C2CCN(CCCCNC(=O)c3ccc(NC(=O)c4ccc(Cl)cc4)cc3)CC2)c(C)cc1OCc1ccccn1 | 2.54 | 2.64 | 0.11
